The subject of one assay is CRL-7250. As to the kind of experiment: Cytotoxic Profiling of Annotated Libraries Using Quantitative High-Throughput Screening (AID 1296008). For max response: % is set by controls: 0 for no effect and ±100 for the full control effect. Note: potency is the fitted concentration of half-maximal effect. The settings on record: Five cell lines viability, CellTiter-Glo ATP luminescence, 48-72 h; max response: stronger effect = lower value. In a few lines: (§1)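 Cytotoxicity was measured as CellTiter-Glo ATP luminescence, read after 10 min at room temperature. Compound treatment of the cells lasted 48 or 72 hr at 37 degrees Celsius in a qHTS format.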
For orientation: Cellular ATP, detected with luciferase, serves as a proxy for viable cell number.

The test system of the next assay is HEK293. Described as above. The settings on record: Five cell lines viability, CellTiter-Glo ATP luminescence, 48-72 h; max response: stronger effect = lower value. In a few lines:
as §1

Another assay relates to NIH3T3. Described as above. The settings on record: Five cell lines viability, CellTiter-Glo ATP luminescence, 48-72 h; max response: stronger effect = lower value. In a few lines: as §1
The test system of assay [1] is HaCat. Described as above. The settings on record: Five cell lines viability, CellTiter-Glo ATP luminescence, 48-72 h; max response: stronger effect = lower value. In a few lines:
as §1

The test system of assay [2] is HACAT. Nature of the assay: qHTS assay to identify novel small-molecules to repurpose for Merkel cell carcinoma treatment (AID 1296009). The settings on record: MCC and control cell lines, CellTiter-Glo viability, 72 h; at 44.8 µM (top of the series) unless noted. Summed up:
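Cell viability measured by CellTiter-Glo following 72 hr compound treatment at 37 degree celsius, with NPC and MIPE libraries tested in 8- and 11-point concentration series.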
A general note: qHTS replaces the single test concentration by a dilution series.

Inconclusive results are not listed. Unmarked numbers belong to inactive results. Active and inactive are the calls of the source. Calls come from the whole dose curve; as a rule, active = well fitted inhibition curve with a large enough effect; inconclusive = small, poorly fitted or top-dose-only effect; inactive = flat fitted curve, though single readings scatter.
Note: nearly all actives have a fitted effect of over 60% in size.

As for `CN1CCN(C2CCN(C(=O)Nc3cc(Oc4ccc(NC(=O)C5(C(=O)Nc6ccc(F)cc6)CC5)c(F)c4)ccn3)CC2)CC1`, the Potency is 9.2 µM (active) in the assay with CRL-7250, 13 µM (active) in the assay on HEK293 and 2.59 µM (active) in the assay with NIH3T3.

On to `Nc1ncnc2c1nc(Cl)n2C1OC2COP(=O)(O)OC2C1O` (stereo not given), for which the Potency in the assay with CRL-7250 was 6.51 µM (active); with HEK293, 1.64 µM (active); with NIH3T3 it was 5.8 µM (active).

Turning to `COC1CC(O[C@H]2CC[C@]3(C)C4CC[C@]5(C)C(C6=CC(=O)OC6)=CCC56OC46CC[C@@H]3C2)OC(C)C1O[C@@H]1O[C@H](CO[C@@H]2O[C@H](CO)[C@@H](O)[C@H](O)[C@H]2O)[C@@H](O)[C@H](O)[C@H]1O` (stereo not given in full), the Potency with CRL-7250 is 1.55 µM (active); in the assay on HEK293, 1.74 µM (active). The call in the assay with NIH3T3 was inactive.

`CC(C)(O)/C=C/C(=O)[C@](C)(O)[C@H]1[C@H](O)C[C@@]2(C)[C@@H]3CC=C4[C@@H](C[C@H](O[C@@H]5O[C@H](CO)[C@@H](O)[C@H](O)[C@H]5O)C(=O)C4(C)C)[C@]3(C)C(=O)C[C@]12C`: the values for the max response in the assay on CRL-7250 and in the assay on HEK293 were -1.87% and -10.4%, respectively. For the same compound, the result in the assay on NIH3T3 was inactive.

As to `COC1CC(O[C@H]2CC[C@]3(C)C4CC[C@@]5(C)C(=O)[C@]4(CC[C@@H]3C2)CC[C@@H]5C2=CC(=O)OC2)OC(C)C1OC1OC(COC2OC(CO)C(O)C(O)C2O)C(O)C(O)C1O` (stereo not given in full), the Potency in the assay with CRL-7250 is 1.55 µM (active); in the assay on HEK293 it was 1.23 µM (active). Further, the compound was called inactive in the assay with NIH3T3.

For `CC1CCCC[C@H]2C(=O)C=C[C@H](O)[C@@H]2CC(=O)O1` (stereo not given in full), the Potency is 8.2 µM (active) in the assay with CRL-7250, 1.64 µM (active) in the assay with HEK293 and 18.4 µM (active) with NIH3T3.

`CCOc1cc(C(C)(C)C)ccc1C1=N[C@@](C)(c2ccc(Cl)cc2)[C@@](C)(c2ccc(Cl)cc2)N1C(=O)N1CCN(CC(=O)N2CCOCC2)CC1`: the results for the Potency in the assay on CRL-7250, in the assay on HEK293 and with NIH3T3 were 14.8 µM (active), 4.17 µM (active) and 10.1 µM (active), respectively.

Turning to `O=C(NO)c1cnc(N2CCN(S(=O)(=O)c3ccc4ccccc4c3)CC2)nc1`, the Potency in the assay on CRL-7250 was 7.96 µM (active); with NIH3T3, 2.24 µM (active). Besides, the max response with HEK293 is -106%.

Take `Cc1cc(C(=O)Nc2cc(Nc3ccc4c(/C=C/c5ccccn5)n[nH]c4c3)ccc2F)n(C)n1`: the Potency in the assay with CRL-7250 was 18.4 µM (active); in the assay on HEK293, 11.6 µM (active); with NIH3T3, 0.731 µM (active).

For `C#CC(=O)N(c1ccc(OC)cc1OC)C(C(=O)NCC(=O)OCC)c1cccs1` (stereo not given), the Potency was 0.206 µM (active) in the assay on CRL-7250, 0.259 µM (active) with HEK293 and 0.164 µM (active) in the assay on NIH3T3.

As to `Cc1cccc(-c2[nH]ncc2-c2ccnc3ccccc23)n1`, the max response was -17.2% in the assay on CRL-7250 and -23.7% in the assay with HEK293. Moreover, the call in the assay on HaCat [1] and with HACAT [2] was inactive.

Turning to `COc1ccc2cc3c(NC(=O)c4ccco4)nn(C)c3nc2c1`, the max response is -20.9% in the assay on CRL-7250 and -26.7% in the assay with HaCat [1].

Regarding `Cc1[nH]c(/C=C2\C(=O)Nc3ccc(S(=O)(=O)N(C)c4cccc(Cl)c4)cc32)c(C)c1C(=O)N1CCN(C)CC1`, the outcome with CRL-7250, in the assay on HaCat [1] and in the assay with HACAT [2] was inactive. Further, the Potency in the assay with HEK293 is 6.51 µM (active).

Turning to `COC(=O)C1=COC(O[C@@H]2O[C@H](CO[C@@H]3O[C@H](COC(=O)/C=C\c4ccc(O)cc4)[C@@H](O)[C@H](O)[C@H]3O)[C@@H](O)[C@H](O)[C@H]2O)C2C(CO)=CCC12` (stereo not given in full), the max response is -64.3% in the assay on CRL-7250, -82.6% in the assay with HEK293 and -28.7% in the assay on NIH3T3.

For the compound `C=C1C(=O)O[C@@H]2C(OC(=O)/C(C)=C\C)/C(C)=C\C(=O)/C=C(\C)C[C@H](O)[C@@H]12` (stereo not given in full), the Potency was 10.1 µM (active) with CRL-7250, 2.55 µM (active) in the assay on HEK293 and 9.04 µM (active) with NIH3T3.

Consider `c1ccc(-c2ccc(CNc3nc(-c4ccccn4)nnc3-c3ccccc3)cc2)cc1`, for which the Potency is 5.8 µM (active) in the assay on CRL-7250, 5.17 µM (active) with HEK293 and 3.66 µM (active) in the assay with NIH3T3.

With `Cc1cc(Nc2nc(-c3ccccc3)nc3ccccc23)n[nH]1`, the results for the Potency with CRL-7250, in the assay on HEK293 and in the assay with NIH3T3 were 5.17 µM (active), 7.31 µM (active) and 9.2 µM (active), respectively.

For `CNC(=O)[C@@H](c1ccccc1)N1CCc2cc(OC)c(OC)cc2[C@@H]1CCc1ccc(C(F)(F)F)cc1`, the max response in the assay on CRL-7250 was -4.36%; with NIH3T3, -22.6%. In addition, the Potency with HEK293 was 16.4 µM (active).

Regarding `C=C(C)C(=O)O[C@H]1[C@H]2C(=C)C(=O)O[C@@H]2C[C@@H](C)[C@@H]2O[C@@H]2C(=O)[C@](C)(O)[C@@H]1OC(=O)C(=C)C`, the Potency in the assay with CRL-7250 is 7.09 µM (active); in the assay on HEK293 it was 2.52 µM (active); in the assay with NIH3T3, 3.55 µM (active).

As for `C=C1C(=O)O[C@@H]2[C@H]1CC(=O)[C@H](C)[C@@](O)(C(=O)/C=C/C)[C@H]2OC(=O)C(C)CC` (stereo not given in full), the Potency in the assay with CRL-7250 was 7.18 µM (active); in the assay with HEK293, 2.86 µM (active); in the assay on NIH3T3, 4.04 µM (active).

Take `Cc1noc(-c2ccc(-c3ccc(CC(=O)O)cc3)cc2)c1NC(=O)O[C@H](C)c1ccccc1Cl`: the max response was -11.1% with CRL-7250 and -3.72% with HEK293. Moreover, the Potency in the assay on NIH3T3 was 7.31 µM (active).

As for `O=S(=O)(Nc1cc(Cl)c(Oc2cnc3ccccc3c2)c(Cl)c1)c1ccc(Cl)cc1Cl`, the call in the assay on CRL-7250, with HaCat [1] and in the assay on HACAT [2] was inactive. Also, the max response in the assay with HEK293 is -18.7%.

In the case of `Cn1nc(-c2ccc(C(F)(F)F)cc2)nc2c(=O)n(C)c(=O)nc1-2`, the results for the Potency with CRL-7250, with HEK293 and in the assay with NIH3T3 were 14.6 µM (active), 6.51 µM (active) and 1.3 µM (active), respectively.

With `Cc1cc2c(F)c(Oc3ncnn4cc(OCC(C)OC(=O)C(C)N)c(C)c34)ccc2[nH]1` (stereo not given), the max response with CRL-7250 was -5.94%. For the same compound, the Potency in the assay with HEK293 was 6.51 µM (active). Besides, the outcome with HaCat [1] and in the assay on HACAT [2] was inactive.

Values taken from PubChem BioAssay (NCATS).
